From the supplement of paper PMC7801607

Test system: Plasmodium berghei ANKA liver stage in HepG2-A16-CD81
Test: % inhibition of liver stage parasite viability (luciferase); higher = more inhibition
Conditions: 5 µM; 48 h
Method: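 Single-concentration screen of the MMV Pandemic Response Box. P. falciparum NF54 asexual blood stages: pLDH assay, 72 h at 37 °C, 2 and 20 µM, n=2. Stage IV/V gametocytes (NF54): luciferase reporter (NF54-Pfs16-GFP-Luc, 48 h), ATP bioluminescence (24 h) and PrestoBlue (48 h) at 1 and 5 µM, n=1. P. berghei liver stage (luciferase in HepG2-A16-CD81, 48 h post infection) at 5 µM, n=4. All normalised to DMSO and kill controls as % inhibition.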

Compound	% inhibition of liver stage parasite viability [%]
Cc1c(N)cccc1Cn1ccc(OCCc2cccs2)cc1=O	17
Cn1cncc1[C@@](N)(c1ccc(Cl)cc1)c1ccc2c(c1)c(-c1cccc(Cl)c1)cc(=O)n2C	60.7
Cc1onc(-c2ccccc2)c1-c1ccc(S(N)(=O)=O)cc1	4.19
Cc1cc(C)n2nc(C(=O)NS(=O)(=O)c3c(C)cccc3OC(F)(F)F)nc2n1	37
O=C(O)c1ccc(-n2nc(-c3ccccc3O)nc2-c2ccccc2O)cc1	18.6
CCC[C@H](NC(=O)[C@@H]1[C@H]2CCC[C@H]2CN1C(=O)[C@@H](NC(=O)[C@@H](NC(=O)c1cnccn1)C1CCCCC1)C(C)(C)C)C(=O)C(=O)NC1CC1	6.72
CCc1cc(O)c(Oc2cccnc2N)cc1F	18.6
Oc1ccc2[nH]c(-c3ccccc3)nc2c1	-35.4
Nc1nc(O)c2ncn(COC(CO)CO)c2n1	7.49
N#C/C(=C1/SC[C@H](c2ccc(Cl)cc2Cl)S1)n1ccnc1	24
Cc1cccc(C)c1C(=O)Nc1nc(-c2ccccn2)cc2ccccc12	73.3
O=C(NCc1ccc(F)cc1)c1c(O)c2ncccc2[nH]c1=O	14
Cc1cc(NS(=O)(=O)c2ccc(-c3ccc(F)cc3F)cc2)no1	43.5
Nc1nc2c(Cc3cccnc3)c[nH]c2c(=O)[nH]1	27.7
NC(=O)c1nccn([C@@H]2O[C@H](CO)[C@@H](O)[C@H]2O)c1=O	14.7
NC(=O)c1ccc(I)c([N+](=O)[O-])c1	20.9
CC[N+]1(C/C2=C/CCCCCC2)CCC(NC(=O)C2c3cc(Cl)ccc3Oc3ccc(Cl)cc32)CC1 (stereo not given)	6.03
COc1cc(Cc2cnc(N)nc2N)c2c(c1OC)OC(C1CC1)C=C2 (stereo not given)	56.5
COc1cccc(N2CCN(C3=Nc4c(F)cccc4[C@H](CC(=O)O)N3c3cc(C(F)(F)F)ccc3OC)CC2)c1	21.2
CNc1nc(=O)[nH]cc1F	18.4

Compound	% inhibition of liver stage parasite viability [%]
COc1ccc(CNC(=O)C2CCN([C@H](C)c3cccc4ccccc34)CC2)cc1	19.6
Nc1nc(Nc2ccc3nc(-c4ccc(F)cc4)cc(N)c3c2)cc(-c2ccccc2)n1	13.6
O=P(O)(O)C(CCCc1cccc(Oc2ccccc2)c1)S(=O)(=O)O (stereo not given)	9.62
NNC(=O)c1ccncc1	22.9
O=C(Nc1cccc(C2=NCCN2)c1)c1ccc(-c2ccc(C(=O)Nc3cccc(C4=NCCN4)c3)cc2)cc1	15.4
N[C@H]1CCC[C@H]1C(=O)O	15.8
CC(C)(C)NC(=O)N[C@H](C(=O)N1C[C@H]2[C@@H]([C@H]1C(=O)NC(CC1CCC1)C(=O)C(N)=O)C2(C)C)C(C)(C)C (stereo not given in full)	-15.2
Nc1cnn(C2OC(CO)C(O)C2O)c(=O)n1 (stereo not given)	-44.9
Clc1ccc(COC(Cn2ccnc2)c2ccc(Cl)cc2Cl)c(Cl)c1 (stereo not given)	33.2
O=C(Nc1ccc(F)cc1)c1nn(-c2ccccc2)c(=O)cc1Cl	3.89
NCC(=O)Nc1ccc(-n2nc(C(F)(F)F)cc2-c2ccc3c(ccc4ccccc43)c2)cc1	20.2
COc1cc(Cc2cnc(N)nc2N)cc(OC)c1OC	66.4
c1cc(CN2CCCNCCNCCCNCC2)ccc1CN1CCCNCCNCCCNCC1	1.46
CCN(CC)S(=O)(=O)c1ccc(Cl)c(C(=O)Nc2sc3c(c2C#N)CCCC3)c1	69.2
CCc1nc(N)nc(N)c1C#CC(C)c1cc(OC)cc(-c2ccncc2)c1 (stereo not given)	70.2
CCOC(=O)/C=C/[C@H](C[C@@H]1CCNC1=O)NC(=O)[C@@H](CC(=O)[C@@H](NC(=O)c1cc(C)on1)C(C)C)Cc1ccc(F)cc1	-3.33
OCCCCn1cnc2c(O)nc(NCc3ccc(Cl)c(Cl)c3)nc21	7.89
Cc1ccccc1NC(=O)Nc1cccc([N+](=O)[O-])c1	6.73
O=C(CCCC(F)(F)F)N1CCC(c2nc(-c3nccs3)no2)CC1	-0.37
Cc1nc2ccc(Cl)cc2c(-c2ccccc2)c1CC(=O)O	24.5
